Columns and labels:
Conditions in all cases: concentration: 1 μM, replicates: in singlicate; n = 1
PDPK1 = system: PDPK1
PFTAIRE2 = system: PFTAIRE2
PFTK1 = system: T1, PFTK1
T1 construct: gene CDK14

PHKG1 = system: PHKG1
PHKG2 = system: PHKG2
PIK3C2B = system: PIK3C2B
PIK3C2G = system: PIK3C2G
PIK3CA = system: PIK3CA
PIK3CB = system: PIK3CB
PIK3CD = system: PIK3CD
PIK3CG = system: PIK3CG
PIK4CB = system: T2, PIK4CB
T2 construct: gene PI4KB

PIKFYVE = system: PIKFYVE
PIM1 = system: PIM1
PIM2 = system: PIM2
PIM3 = system: PIM3
PIP5K1A = system: PIP5K1A
PIP5K1C = system: PIP5K1C
PIP5K2B = system: PIP5K2B
PIP5K2C = system: T3, PIP5K2C
T3 construct: gene PIP4K2C
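Also: KINOMEscan kinase panel screen.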

| SMILES | %Inh (PDPK1) | %Inh (PFTAIRE2) | %Inh (PFTK1) | %Inh (PHKG1) | %Inh (PHKG2) | %Inh (PIK3C2B) | %Inh (PIK3C2G) | %Inh (PIK3CA) | %Inh (PIK3CB) | %Inh (PIK3CD) | %Inh (PIK3CG) | %Inh (PIK4CB) | %Inh (PIKFYVE) | %Inh (PIM1) | %Inh (PIM2) | %Inh (PIM3) | %Inh (PIP5K1A) | %Inh (PIP5K1C) | %Inh (PIP5K2B) | %Inh (PIP5K2C) |
| --- | --- | --- | --- | --- | --- | --- | --- | --- | --- | --- | --- | --- | --- | --- | --- | --- | --- | --- | --- | --- |
| COc1cc2ncn(-c3cc(OCc4ccncc4Br)c(C(N)=O)s3)c2cc1OC [GW854278] | 0% | 0% | 0% | 8% | 1% | 54% | 12% | 0% | 0% | 5% | 55% | 23% | 17% | 0% | 0% | 2% | 0% | 86% | 41% | 81% |
| Nc1ncnc2c1ncn2-c1cccc(F)c1 [SKF-97560] | 7% | 0% | 20% | 5% | 0% | 0% | 35% | 0% | 0% | 0% | 14% | 14% | 17% | 1% | 18% | 0% | 6% | 0% | 9% | 0% |
| COc1cccc(C2=C(N(C)c3ccccc3)C(=O)NC2=O)c1 [SB-334865] | 0% | 0% | 20% | 0% | 0% | 0% | 0% | 0% | 0% | 0% | 0% | 0% | 2% | 0% | 0% | 0% | 0% | 70% | 6% | 30% |
| COc1ccc(-c2cc3c(C)nc(N)nc3n([C@H]3CC[C@H](OCCO)CC3)c2=O)cn1 | 0% | 0% | 0% | 7% | 0% | 98.1% | 98.1% | 100% | 100% | 96.6% |  | 96.1% | 11% | 0% | 44% | 0% | 0% | 1% | 2% | 9% |
| Cc1ccc(-c2ccc3c(ccc4sc5c(c43)NC[C@@H](C)N=C5N(C)C)n2)cn1 | 0% | 0% | 0% | 0% | 0% | 0% | 0% | 0% | 55% | 15% | 0% | 0% | 42% | 0% | 0% | 0% | 0% | 0% | 0% | 0% |
| CC(C)(C)c1ccc(C(=O)Nc2cn3cc(-c4ccccc4)ccc3n2)cc1 | 0% | 0% | 0% | 4% | 2% | 0% | 0% | 0% | 14% | 0% | 0% | 0% | 27% | 30% | 0% | 19% | 0% | 32% | 6% | 54% |
| COc1cccc(-n2cnc3c(N)ncnc32)c1 [SKF-97416] | 0% | 0% | 0% | 34% | 0% | 0% | 34% | 21% | 32% | 54% | 44% | 41% | 41% | 20% | 14% | 24% | 2% | 13% | 0% | 0% |
| COC(=O)c1c(-c2ccccc2)c2cc(Br)ccc2c(=O)n1Cc1ccc(S(C)(=O)=O)cc1 | 0% | 7% | 0% | 24% | 13% | 7% | 11% | 7% | 28% | 0% | 1% | 5% | 0% | 9% | 14% | 9% | 19% | 0% | 23% | 0% |
| COc1ccc(Nc2nccc(N3CCC(NS(=O)(=O)c4ccc(NC(C)=O)cc4)C3)n2)cc1 (stereo not drawn) [GSK1379729] | 9% | 17% | 20% | 18% | 0% | 7% | 6% | 4% | 0% | 27% | 11% | 14% | 11% | 0% | 0% | 0% | 0% | 49% | 9% | 62% |
| Nc1nc(-c2ccccc2F)c(-c2ccnc3ccccc23)s1 [GW560459] | 0% | 12% | 5% | 7% | 0% | 0% | 0% | 0% | 0% | 12% | 0% | 0% | 0% | 0% | 0% | 3% | 13% | 46% | 4% | 59% |
| OCCCNc1nccc(-c2c(-c3cccc(C(F)(F)F)c3)nn3cc(C(F)(F)F)ccc23)n1 [GW630813] | 0% | 1% | 18% | 0% | 5% | 0% | 0% | 0% | 0% | 0% | 0% | 0% | 0% | 9% | 0% | 0% | 30% | 66% | 2% | 38% |

From PMC5540273 (PLoS ONE, 2017)
